Results on 79 molecules are retold here after PubChem BioAssay AID651821 (The Scripps Research Institute Molecular Screening Center, 2012).

SMILES strings stand for the structures. About 4,700 (1.3%) of roughly 370,000 compounds were called active. Many of the other results were omitted from the sample, so actives are more common in it than they were. A number with no mark means an inactive call.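 The calls were made as follows: active = inhibition above the plate cutoff, the mean of all test compounds on that plate plus 3 SD (cut at about 35% in these data); inactive = the rest.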

The assay can be described thus: binders of r(CAG) RNA repeats, primary screen, biochemical, fluorescence (AID 651821).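 Also: 0% = DMSO alone and 100% = 100 µM mitoxantrone as full dye displacement; higher means more dye released from RNA so lower well fluorescence.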 To be noted: r(CAG) RNA repeat, TO-PRO-1 dye displacement fluorescence; at 3 µM; hits give high values.
A word on the inhibition: it is the change of the read-out against control, counted positive when it falls. As for `COCC(C)NC(=O)COc1nncc2ccccc12` (centres undefined), the inhibition is -0.71%.

In the case of `COc1ccc(CNS(=O)(=O)c2cc(-c3cc(C)no3)ccc2C(C)C)cc1`, the inhibition is 1.21%.

Regarding `CCc1nnc(NC(=O)[C@@H](NC(=O)c2cccc(C)c2)C(C)C)s1`, the inhibition is 2.27%.

Consider `CCOC(=O)c1ccccc1N1C(=O)C2Sc3[nH]c(=O)sc3C(/C=C/c3ccccc3)C2C1=O` (centres undefined), for which the inhibition was 54% (active).

Consider `O=C(NCCC1=CCCCC1)C1CCN(S(=O)(=O)c2ccc(Cl)s2)CC1`, for which the inhibition is 1%.

Regarding `Cc1ccc(NC(=O)CCNC(=O)c2ccc([N+](=O)[O-])cc2)cc1S(=O)(=O)N1CCOCC1`, the inhibition was 1.24%.

Consider `COc1ccc2c(C)c(CCC(=O)NC3CC3)c(=O)oc2c1C`, for which the inhibition is -3.01%.

As to `C=C(C)C#CC(Cc1ccccc1)NCC1CC1` (centres undefined), the inhibition is 0.83%.

As to `O=C(COC(=O)CSc1nnc(-c2ccc(Cl)cc2)o1)Nc1cc(Cl)cc(Cl)c1`, the inhibition was 3.94%.

With `CCOC(=O)N1CCN(C(=O)C[C@H]2C[C@@]3(C(=O)OC)C(=C[C@H](C4CCCC4)O[C@@H]3C)N(Cc3ccccc3)C2=O)CC1`, the inhibition is 1.98%.

For `COc1ccc(S(=O)(=O)N(CC(=O)N/N=C/c2ccc(C(=O)O)cc2)Cc2ccccc2)cc1OC`, the inhibition is 25.2%.

Turning to `COc1cccc(NC(=O)c2ccccc2N(Cc2ccccc2)S(C)(=O)=O)c1`, the inhibition is 4.73%.

Consider `O=C(N/N=C/c1cc([N+](=O)[O-])ccc1O)/C(=C\c1cccs1)NC(=O)c1ccccc1`, for which the inhibition is 32.3%.

With `CC1(OC(=O)C2CCCC2)C(=O)C=C2C=C(c3ccc(C#N)cc3)OC=C2C1=O` (centres undefined), the inhibition is 50.7% (active).

Consider `COC(=O)c1sc(-c2ccc(C(C)(C)C)cc2)cc1NC(=O)/C=C/C(=O)O`, for which the inhibition was 36.6% (active).

On to `Cc1ccc(-n2c(SCC(=O)Nc3cccc4ccccc34)nnc2-c2ccco2)cc1`, for which the inhibition is 6.64%.

Turning to `Cc1cccc(OCC(=O)NC2CC(C)(C)NC(C)(C)C2)c1`, the inhibition is 0.76%.

For `O=C(Nc1c(-c2ccccc2)nc2c(Br)cc(Br)cn12)c1ccco1`, the inhibition is 7.88%.

In the case of `Cc1cc(OC(C)C(=O)Nc2ccc(S(=O)(=O)Nc3onc(C)c3C)cc2)cc(C)c1Cl` (centres undefined), the inhibition was 75.6% (active).

Consider `CC(=O)c1ccc(S(=O)(=O)NCC2CCN(C(=O)C(=O)c3cccs3)CC2)cc1`, for which the inhibition was 2.35%.

`C=CCCC(=O)Nc1nc(C)c(-c2csc(Nc3ccc(Cl)cc3)n2)s1`: the inhibition was 31.7%.

For `O=C1C2C3C=CC(C3)C2C(=O)N1c1ccc(S(=O)(=O)Nc2nccs2)cc1` (centres undefined), the inhibition was 0.76%.

Take `COc1ccc(-c2nc3ccc(Br)cn3c2Cc2ccc(C)cc2)cc1OC`: the inhibition was 40.1% (active).

As to `Cn1c(SCC(=O)Nc2nccs2)nnc1-c1cccnc1`, the inhibition is 3.4%.

With `Cc1ccccc1-n1c(SCC(=O)Nc2cccc3ccccc23)nc(O)cc1=O`, the inhibition was 42.6% (active).

For `O=C(CSc1nnc(SCc2ccc(Cl)cc2)s1)N/N=C/c1ccccc1Cl`, the inhibition is 5.04%.

With `COc1cccc(NC(=O)COC(=O)c2ccc3ccccc3n2)c1`, the inhibition is 7.26%.

For `COc1cc(C(=O)Nn2c(O)c(C3=c4ccccc4=NC3=O)sc2=S)ccc1O`, the inhibition was 50.1% (active).

For the molecule `COc1ccnc(C(=O)N2CCC(Oc3cccnc3)CC2)c1`, the inhibition was 2.96%.

Consider `C=CC[C@]12C[C@@]3(O[C@H](c4ccc(C(F)(F)F)cc4)N=C3C[C@H](c3ccc(OC)cc3)[C@H]1C)N(C1CCN(Cc3ccccc3)CC1)C2=O`, for which the inhibition is 5.05%.

`O=C1OC(NC(=O)c2ccccc2)C(N2CCOCC2)=C1Cl` (centres undefined): the inhibition was -0.63%.

Take `CCCOc1ccc(Cn2c(O)cc(=O)[nH]c2=O)cc1`: the inhibition was 37.6% (active).

With `CC(C)NC(=O)/C(C#N)=C\c1ccc(N(C)C)c(Br)c1`, the inhibition was -7.35%.

With `N#Cc1c(-c2ccc(Cl)cc2)c2c([nH]c1=S)CCCC2`, the inhibition is 17.9%.

Take `CCOC(=O)/C=C/c1ccccc1O`: the inhibition is 0.7%.

For `CC(Sc1ncnc2c1cnn2-c1ccccc1)C(=O)Nc1ccc(N2CCOCC2)cc1` (centres undefined), the inhibition was 5.83%.

For `CCCCCCCCN1C(=O)[C@@H](CC(=O)NCc2ccccc2)C[C@@]2(C(=O)OC)C1=C[C@H](C(C)(C)C)O[C@@H]2C`, the inhibition was 1.31%.

For `Cn1c(SCc2nc3ccccc3s2)nnc1-c1ccc2c(c1)OCO2`, the inhibition was -0.18%.

Regarding `Cc1ccc2nc(CN(C)C(=O)[C@@H](Cc3ccccc3)NC(=O)[C@H]3O[C@@H](n4ccc(=O)[nH]c4=O)[C@H](O)[C@@H]3O)[nH]c2c1`, the inhibition was 0.21%.

With `O=C(NC(=S)N1CCc2ccccc21)c1ccco1`, the inhibition is 0.88%.

As to `O=C(CSc1nc2c(c(=O)[nH]1)CCCC2)N1CCCCC1`, the inhibition was 3.54%.

`COc1ccc(CN2C(=O)C(C)S/C2=N/N=C/c2ccco2)cc1` (centres undefined): the inhibition is 0.84%.

As for `Cc1cc(N2CCN(C(=O)OC(C)(C)C)C[C@H]2C)ccc1N1CCN(Cc2ccccc2)[C@H](C)C1`, the inhibition is 0.53%.

With `O=C(Nc1cccc(Cl)c1)Nc1ccccc1NS(=O)(=O)c1cccs1`, the inhibition was 48.5% (active).

Regarding `Cc1ccc(CN2CCCCC(NC(=O)C3CCCCC3)C2=O)cc1` (centres undefined), the inhibition is -0.58%.

As for `CN[C@H]1C[C@H]2c3cc(N4CCOCC4)ccc3CCN2C[C@H]1[C@H](C)O`, the inhibition is 0.53%.

Turning to `COc1ccccc1-c1nnc(NC(=O)c2ccc3ncsc3c2)o1`, the inhibition was 10.6%.

With `COc1ccc(C2=CN(Cc3ccccc3)C(c3ccc(OC)cc3)CC2=O)cc1` (centres undefined), the inhibition was 2.54%.

`CCOc1cc(/C=C(\C#N)c2nc(-c3cccs3)c(NC(C)=O)s2)ccc1O`: the inhibition was 37.7% (active).

On to `O=C(O)c1c(NC(=O)N2CCCC2)sc2c1CCCC2`, for which the inhibition is 3.93%.

`Cc1cccc(C(=O)Nc2c(-c3ccc(F)cc3)nc3ncccn23)c1`: the inhibition is 0.58%.

Take `Cc1ccc(-n2c(SCC(=O)Nc3cccc4ccccc34)nnc2-c2ccccn2)cc1`: the inhibition is 3.79%.

Regarding `COc1ccc(CN2C(CC(=O)Nc3cccnc3)c3ccc(C(F)(F)F)cc3S2(=O)=O)cc1` (centres undefined), the inhibition is 1.65%.

With `Cc1ccc(NC(=O)Nc2cc(C)nn2-c2ccccc2)cc1`, the inhibition was 0.22%.

In the case of `Cc1ccccc1NC(=O)C1CCN(c2ncccn2)CC1`, the inhibition was -0.95%.

For `COc1ccc(/C=C(/NC(=O)c2ccco2)C(=O)Nc2ccc(C(C)=O)cc2)cc1`, the inhibition was 1.57%.

In the case of `CC1CCCN(c2cccc3c2S(=O)(=O)N(Cc2ccc(F)cc2)[C@@H](C)[C@H](c2ccccc2)O3)C1` (some centres undefined), the inhibition was 1.44%.

As to `CSCCC1NC2(C(=O)Nc3ccc(Cl)cc32)[C@@H]2C(=O)N(C3CCCC3)C(=O)[C@H]12` (some centres undefined), the inhibition is -2.44%.

For the molecule `CC1=CC=CC2=N/C(=N\S(=O)(=O)c3ccc(F)cc3F)c3ccccc3CN12`, the inhibition is -1.16%.

For `COc1ccc(-c2cc(-c3nnc(SCc4ccc([N+](=O)[O-])cc4)n3N)[nH]n2)cc1`, the inhibition was 9.69%.

With `O=S1(=O)c2c(cccc2N2CCSCC2)Oc2ccccc2CN1Cc1cn(Cc2ccc(F)cc2)nn1`, the inhibition was 8.25%.

`O=C(Nc1nnc(-c2ccccc2)o1)c1cc(-c2cccs2)nc2ccccc12`: the inhibition was 56.2% (active).

`CCC(=O)OCCCN1C(=O)CCC12CCC(c1ccccc1)CC2` (centres undefined): the inhibition was -0.66%.

Turning to `FC(F)(F)c1cccc(Cn2ccc3ccc(-c4ccc5ccn(Cc6ccccc6)c5c4)cc32)c1`, the inhibition was 11%.

`CC(=O)N1c2ccc(S(=O)(=O)N3CCC(C(=O)NCc4ccc(F)cc4)CC3)cc2CC1C` (centres undefined): the inhibition is 1.14%.

Regarding `COc1ccc(S(=O)(=O)NC(=O)C2(C)CCN2C(=O)c2ccccc2CCc2ccccc2)cc1` (centres undefined), the inhibition was 43.4% (active).

As for `O=C(c1cccnc1)N(c1cc2sc(=O)oc2c2ccccc12)S(=O)(=O)c1ccccc1`, the inhibition was 80.7% (active).

Turning to `Cc1ccc(-n2c(SCC(=O)Nc3ccc(S(=O)(=O)Nc4nccs4)cc3)nnc2-c2ccccn2)cc1`, the inhibition is 69.8% (active).

For `COc1cc(C)c(C)cc1S(=O)(=O)N1CCCc2ccccc21`, the inhibition is -3.84%.

On to `COC(=O)C(Cc1c[nH]c2ccccc12)NC(=O)CCNC(=O)c1ccco1` (centres undefined), for which the inhibition was 2%.

As for `COC(=O)c1cc2c(c3c4cc(F)ccc4n(S(=O)(=O)c4ccccc4)c13)C(=O)N(Cc1ccccc1OC)C2`, the inhibition is 16.2%.

Take `C[C@@H]1ON(C)[C@H]2C[C@H]3c4[nH]c5cccc(-c6ccc7c(c6)OCO7)c5c4CCN3C[C@@H]12`: the inhibition is 6.14%.

Regarding `CC(=N\NC(=O)c1cc(Br)ccc1O)/C(=N/O)C(=O)Nc1ccccc1`, the inhibition is 36.5% (active).

As for `O=C(CNS(=O)(=O)c1ccccc1F)N1CCN(c2ccccn2)CC1`, the inhibition was -0.14%.

On to `CCN(CC)C(=O)CSC(Nc1cccc(F)c1)=C(C#N)C#N`, for which the inhibition was 56.7% (active).

For the molecule `COC(=O)[C@]12C[C@H](CC(=O)NCCC(C)C)C(=O)N(CCc3ccc(OC)c(OC)c3)C1=C[C@H](C(C)(C)C)O[C@@H]2C`, the inhibition was 0.35%.

As to `COc1ccccc1-c1ccc([C@@H]2C[C@H]3[C@H](CON3C)CN2S(=O)(=O)c2cc(Cl)cc(Cl)c2)cc1`, the inhibition was 5.7%.

On to `Cc1ccc(S(=O)(=O)/N=C2\C=C(NS(=O)(=O)c3ccc(C)cc3)C(=O)c3ccccc32)cc1`, for which the inhibition is 59.4% (active).

Consider `COc1cc(C2C(C(=O)c3ccco3)=C(O)C(=O)N2c2cc(C)on2)ccc1OCc1ccccc1` (centres undefined), for which the inhibition was 10.3%.
